TR SRC2 fluor cs: Texas Red fluorescence interference in TRb-SRC2 counter-screen; TRb/SRC2 Texas Red total fluorescence interference; Potency, µM (doses to about 106 µM), for inactives: at the top dose fluorescence change, negative = quenching; 280,000 tested, 0.29% active; active = well fitted curve in either direction with a large enough effect; inconclusive = small, poorly fitted or top-dose-only effect; also: potency is read from the fitted curve at half-maximal effect; % is scaled to controls: 0 for no effect and ±100 for the full control effect
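Human TRb ligand-binding domain at 0.6 uM with 20 nM Texas Red SRC2 peptide in Tris buffer containing 1 uM T3 and 5% DMSO, incubated with compound 5 h at ambient temperature. Total fluorescence (555/632 nm) calculated as parallel + 2 × perpendicular.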
TRb SRC2 PPI: disrupts binding of human TR beta to SRC2; TRbeta-SRC2 peptide binding, fluorescence polarization; receptor liganded with 1 µM T3; 280,000 tested, 0.065% active; Potency, µM (series often up to 106 µM), for the others: at the highest dose activity change, negative = inhibition, most hits filed as inhibitors; P10828;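 also: potency is read from the fitted curve at half-maximal effect; plate controls were bound peptide for no effect and peptide without receptor for full effect; nearly all actives have a fitted effect of over 50% in size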
Target sequence (P10828 whole entry, looked up): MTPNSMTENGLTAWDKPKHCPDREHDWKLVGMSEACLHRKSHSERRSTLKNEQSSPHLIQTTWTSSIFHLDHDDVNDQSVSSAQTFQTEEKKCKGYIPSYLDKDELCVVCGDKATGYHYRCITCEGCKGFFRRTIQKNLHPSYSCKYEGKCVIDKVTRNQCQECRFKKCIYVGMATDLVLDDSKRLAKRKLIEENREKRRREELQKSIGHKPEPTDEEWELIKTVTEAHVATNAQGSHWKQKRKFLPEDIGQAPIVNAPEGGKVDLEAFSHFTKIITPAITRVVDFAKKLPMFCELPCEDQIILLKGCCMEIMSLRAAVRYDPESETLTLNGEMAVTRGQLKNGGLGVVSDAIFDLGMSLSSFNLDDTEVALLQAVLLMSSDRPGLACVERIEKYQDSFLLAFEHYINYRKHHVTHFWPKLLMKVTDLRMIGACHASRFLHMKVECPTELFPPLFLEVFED
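Compounds were added to 0.6 uM TRb ligand-binding domain and 20 nM Texas Red-labeled SRC2 peptide in Tris buffer containing 1 uM T3, incubated 5 hr at ambient temperature, then read by fluorescence polarization.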
HTT aggregate: mutant huntingtin aggregation inhibition. PC12 HttQ103-GFP aggregates, Acumen cytometry, 40 h. Potency, µM (titrated, usually from 46.1 µM), without a hit: at the highest dose activity change, negative = inhibition, usual class: inhibitors. 220,000 tested, 1.1% active. AID 1688; also: potency is read from the fitted curve at half-maximal effect; % is scaled to controls: 0 for no effect and ±100 for the full control effect; nearly all actives have a fitted effect of over 60% in size
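Using laser scanning cytometry, GFP-positive aggregates were counted after lysis of PC12 cells induced with 100 nM tebufenozide to express HTT exon 1 Q103–GFP. Compounds were tested in titration.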
KDM4E inh: JMJD2E (human) inhibition | B2RXH2 | JMJD2E catalytic domain, FDH-coupled NADH fluorescence (FDH is formaldehyde dehydrogenase) | Potency, µM (top dose mostly 57.1 µM), inactives show at the top dose activity change, negative = inhibition, hits mostly inhibitors | 230,000 tested, 1.6% active | AID 2147; active = well fitted inhibition curve with a large enough effect, not every such curve was filed as active; inconclusive = small, poorly fitted or top-dose-only effect, or another doubt; inactive = no such curve, though single readings can be large or run the other way;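 also: potency is read from the fitted curve at half-maximal effect; 0% = wells with enzyme and -100% = buffer wells without enzyme; nearly all actives have a fitted effect of over 50% in size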
Coupling enz: coupling enzyme interference in Giardia aldolase counter-screen; activity change, negative = inhibition, % at 58.2 µM, hits read low; 290,000 tested, 0.67% active; coupling enzyme system counterscreen, AmpLite Red fluorescence; AID 2472; in the data active = activity change below about -30%; also: % is scaled to controls: 0 for no effect and ±100 for the full control effect
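First, compound is pin-transferred into glyceraldehyde-3-phosphate coupling-enzyme reagent at 57.5 uM final and held 10 min at RT. Next, substrate, coupling system and AmpLite Red are added. After 20 min RT, fluorescence (525/598 nm) is read.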
HTT ATP protect: protects HTT-Q103 PC12 cells, measured by ATP. 230,000 tested, 0.14% active. PC12 HTT-Q103 induced, cytoprotection, ATP luminescence, 40 h. Potency, µM (series often up to 56.4 µM), for the others: cytoprotection (ATP increase), hits mostly activators; also: potency is read from the fitted curve at half-maximal effect; % of control where 0% means no effect; nearly all actives have a fitted effect of over 45% in size
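PC12 cells stably carrying ecdysone-inducible Htt exon 1 (Q103)–GFP were induced with 100 nM tebufenozide (final) alongside library compounds in a dose series. Cytoprotection was scored as retained ATP by ATPlite luminescence.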
The depositor's hits bear a star; ? = inconclusive; . = no result shown; [ ] = another dose, or the depositor's remark. Rows were chosen to be rich in hits. Some 2% of all compounds tested hit in one or more screens of this group. Unless noted, calls follow the shape of the dose curve; as a rule, active = well fitted curve in the direction sought with a large enough effect; inconclusive = small, poorly fitted or top-dose-only effect, or another doubt; inactive = no such curve, though single readings can be large; an effect the other way counts as inactive or inconclusive.

SMILES | TR SRC2 fluor cs | TRb SRC2 PPI | HTT aggregate | KDM4E inh | Coupling enz | HTT ATP protect
CCN(CC)C(=O)c1ccc(S(=O)(=O)NCc2cccnc2)cc1 | -2.9% | 0.8% | 11.2µM* | 4.9% | 2.0 | 21.9%[10 µM]
CC1(C)C(=O)Nc2ccccc2N1C(=O)CSc1nc(-c2ccccc2)cs1 | 31.6µM*[quencher] | -8.1%[53 µM] | 6.6% | -5.3% | 0.6 | 1.7%[1.9 µM]
CCCN(CCC)S(=O)(=O)c1ccc(C(=O)Nc2nnc(CSC)o2)cc1 | 1.0% | 0.9% | 11.2µM* | ? | 9.5 | -42.5%
C/C(N)=C(/C#N)C(=O)COC(=O)c1cc(-c2ccc(Br)cc2)nc2ccccc12 | 22.4µM*[quencher] | -10.9%[53 µM] | 3.8% | -1.5% | 1.8 | -8.1%[10 µM]
CS(C)=O | 1.7%[1.3e+05 µM] | -1.4%[1.3e+05 µM] | . | . | . | .
COc1ccc(CC(=O)N2CCc3cc(OC)c(OC)cc3C2COc2ccc3c(C)cc(=O)oc3c2)cc1OC (centres undefined) | -1.7% | -3.1% | . | . | . | .
C#C[C@]1(O)CC[C@H]2[C@H]3[C@H](CC[C@@]21C)C1=C(CC(=O)CC1)C[C@@H]3C | . | . | 8.2% | . | . | -11.1%
Cc1ccc(N/C(N)=N/c2nc3c(c(=O)[nH]2)CCCC3)c(C)c1 | 1.5% | 9.3% | 7.5% | 8.5% | 1.6 | 13.0%
Cc1cccc(Nc2nc3ccccc3s2)c1C | -1.8% | -2.0% | -12.3% | -3.1% | -5.3 | .
COC(=O)c1ccc(C2Nc3cccc4cccc(c34)N2)cc1 | -6.1% | -1.8% | 2.3% | 8.91µM* | -10.2 | -35.3%
NC(=O)c1cc(N)ccc1N1CCCCC1 | -3.4% | -3.8% | ? | -6.3% | -1.7 | -15.5%
CCCN(CCC)C(=O)c1cc([N+](=O)[O-])cc2c1-c1ccc([N+](=O)[O-])cc1C2=C(C#N)C#N | -0.8% | -0.8% | -8.2%[9.22 µM] | ? | -31.9* | -15.2%[10 µM]
Cc1ccccc1NC(=O)c1ccc(Cl)c(S(=O)(=O)N2CCCCCC2)c1 | 0.794µM*[quencher] | ? | . | . | . | .
O=C(Nc1ccccc1)Nc1ncc([N+](=O)[O-])s1 | -5.3% | 1.1% | 11.2µM* | -14.3% | -3.1 | 13.6%[10 µM]
C[n+]1cccc(C2C(C#N)=C(N)Oc3c2ccc2ccccc32)c1 (centres undefined) | -5.5% | -8.4% | -6.7%[9.22 µM] | ? | 1.0 | -7.3%[10 µM]
N#C/C(=C\c1ccncc1)c1nc2ccccc2o1 | 0.2% | 3.6% | -8.7%[9.22 µM] | ? | -1.3 | -36.4%[10 µM]
CC1=C/C(=N\OS(=O)(=O)c2ccccc2)C(C)=CC1=O | -2.7% | 3.0% | 9.7%[9.22 µM] | 13.0% | -88.3* | -92.9%
CCCCCCCn1ccc(=N)cc1 | -1.3% | -8.3% | 1.12µM* | -11.3% | 1.1 | -54.5%
COc1ccc(C(C)(C)C)cc1NC(=O)c1c(C)noc1C | -1.3% | -6.9% | 0.562µM* | 5.2% | -1.0 | -0.3%
Cc1ccc(Cl)cc1NC(=O)C[n+]1ccc(Cc2ccc([N+](=O)[O-])cc2)cc1 | 0.0% | 1.8% | -14.2% | -8.1% | -44.4* | -32.3%
CC(=O)OCCCNc1cc(Sc2ccc(Cl)cc2)c2nonc2c1[N+](=O)[O-] | 7.0% | -0.7% | -7.7% | -7.2% | -49.1* | -4.1%[10 µM]
Cc1ccccc1NC(=O)c1c(C)[nH]c(=S)c(C#N)c1-c1ccco1 | -4.2% | 1.5% | 21.5% | -13.8% | 1.0 | 3.7%[10 µM]
COc1ccc2c(c1)-c1c(ssc1=S)C(C)(C)N2C(=O)CSC1=NCCS1 | -2.5% | 1.6% | 11.2µM* | 0.1% | 0.9 | 30.5%[10 µM]
CC1=C(C)/C(=N\OS(=O)(=O)c2ccc(C)cc2)C=CC1=O | 1.2% | -0.8% | ? | -3.3% | -85.0* | -20.6%[10 µM]
CC(=O)n1cc([C@@H]2C=C(C(=O)NCc3ccccc3)O[C@H](OCc3ccc(CO)cc3)C2)c2ccccc21 | 17.4% | 24.9% | 27.9%[9.22 µM] | 10µM* | 4.7 | -44.8%[10 µM]
N#Cc1c(C#N)c(O)c2ccccc2c1O | -1.3% | 3.7% | -30.4%[9.22 µM] | ? | -24.1 | 3.6%[10 µM]
CCC(=O)N1CCc2cc(S(=O)(=O)NCCC(=O)Nc3ccc(C)cc3)ccc21 | -0.8% | -4.2% | . | . | . | .

Assay outcomes from PubChem.
